# According to PubChem BioAssay (NCI):
# This is part of a sample that, as a whole, favours compounds with a hit. Of some 79,000 tested, about 15% had one in any assay. Values without a mark were called inactive. Calls of active or inactive are those of the source. Cut-off read from the data, not from the text of the source: active = growth inhibition above about 70%; inactive = the rest.
# Test: NCI Yeast Anticancer Drug Screen. Data for the mlh1 rad18 strain (AID 175)
# Conditions: S. cerevisiae mlh1 rad18 strain growth inhibition, active compounds read high
# Procedure: Growth inhibition of yeast strains with defined genetic alterations is measured as a screen for potential anti-cancer activity. Selected strains with alterations in DNA damage repair or cell cycle control were exposed to compounds and growth inhibition was measured relative to vehicle treated controls. The strain used in this assay is mlh1 rad18
# [1] = at 5.0 µM (retest, dose inferred, filed as 0.5)
# [2] = at 50.0 µM (retest, dose inferred, filed as 5.0)
Structure (SMILES),growth inhibition [1],growth inhibition [2],growth inhibition (at 50.0 µM)
COc1ccc(C(Cc2ccc(Cl)c(Cl)c2)NCCO)cc1 (configuration not stated),3%,48%,86.2% (active)
CC(Cc1ccccc1)[N+](=O)[O-] (configuration not stated),-1%,10%,12.1%
CCCCCCCCCCCCC(=O)[O][Hg][c]1ccccc1,99% (active),99% (active),99.5% (active)
O=[N+]([O-])c1cc([N+](=O)[O-])c2cccnc2c1O,-4%,-7%,96.8% (active)
O=C1C2CC(Cl)C(SSC3CC4C(=O)N(SC(Cl)(Cl)C(Cl)Cl)C(=O)C4CC3Cl)CC2C(=O)N1SC(Cl)(Cl)C(Cl)Cl (configuration not stated),99% (active),96% (active),90.8% (active)
OCC(O)C(O)CO (configuration not stated) (tested in a mixture with another compound),-110%,29%,-9.65%
COC(=O)C(F)C(Br)C(=O)OC (configuration not stated),94% (active),98% (active),90% (active)
C[n+]1c(/C=C/c2ccc(O)c3ncccc23)[se]c2ccccc21,43%,90% (active),93.4% (active)
COc1c(NC(=O)CC(C)=O)[c]([Hg][O]C(C)=O)c(OC)c(Cl)[c]1[Hg][O]C(C)=O,38%,95% (active),87.8% (active)
[O]=[Sb][c]1ccc(Cl)cc1,3%,35%,93.3% (active)
C[C@]12CCc3nonc3C1CC[C@@H]1C2CC[C@]2(C)C(=O)CCC12 (some centres not stated),46%,68%,56.9%
CN(N=O)C(=O)NNC(=O)N(C)N=O,6%,89% (active),67%
[N-]=[N+]=C1C(Cl)=C(Cl)C(Cl)=C1Cl,33%,97% (active),99.1% (active)
CC1=C[n+]2cc(C)ccc2Sc2c1ccc1ccccc21,-1%,30%,79.5% (active)
